According to ChEMBL document CHEMBL3988442, “University of Dundee, Small-Polar-MMV Screening Library” (2021):
For some assays here: Entries with a potency or affinity are not part of this list.

How the values were obtained:
Set-up in all cases: scale not given: direction of the effect not stated beside the values
[1] = biological target: Protein translocase subunit SecA (Escherichia coli (strain K12)) (UniProt P10408); assay: Assay to Identify E. coli SecA ATPase Inhibitors; type: functional; conditions: 30 µM
[2] = biological target: T1, Ubiquitin-activating enzyme e1, putative (Leishmania donovani (strain BPK282A1)) (UniProt E9BSI1); assay: Leishmania donovani Ubiquitin Activating Enzyme (LdE1); type: functional; conditions: 30 µM
T1 sequence (whole entry): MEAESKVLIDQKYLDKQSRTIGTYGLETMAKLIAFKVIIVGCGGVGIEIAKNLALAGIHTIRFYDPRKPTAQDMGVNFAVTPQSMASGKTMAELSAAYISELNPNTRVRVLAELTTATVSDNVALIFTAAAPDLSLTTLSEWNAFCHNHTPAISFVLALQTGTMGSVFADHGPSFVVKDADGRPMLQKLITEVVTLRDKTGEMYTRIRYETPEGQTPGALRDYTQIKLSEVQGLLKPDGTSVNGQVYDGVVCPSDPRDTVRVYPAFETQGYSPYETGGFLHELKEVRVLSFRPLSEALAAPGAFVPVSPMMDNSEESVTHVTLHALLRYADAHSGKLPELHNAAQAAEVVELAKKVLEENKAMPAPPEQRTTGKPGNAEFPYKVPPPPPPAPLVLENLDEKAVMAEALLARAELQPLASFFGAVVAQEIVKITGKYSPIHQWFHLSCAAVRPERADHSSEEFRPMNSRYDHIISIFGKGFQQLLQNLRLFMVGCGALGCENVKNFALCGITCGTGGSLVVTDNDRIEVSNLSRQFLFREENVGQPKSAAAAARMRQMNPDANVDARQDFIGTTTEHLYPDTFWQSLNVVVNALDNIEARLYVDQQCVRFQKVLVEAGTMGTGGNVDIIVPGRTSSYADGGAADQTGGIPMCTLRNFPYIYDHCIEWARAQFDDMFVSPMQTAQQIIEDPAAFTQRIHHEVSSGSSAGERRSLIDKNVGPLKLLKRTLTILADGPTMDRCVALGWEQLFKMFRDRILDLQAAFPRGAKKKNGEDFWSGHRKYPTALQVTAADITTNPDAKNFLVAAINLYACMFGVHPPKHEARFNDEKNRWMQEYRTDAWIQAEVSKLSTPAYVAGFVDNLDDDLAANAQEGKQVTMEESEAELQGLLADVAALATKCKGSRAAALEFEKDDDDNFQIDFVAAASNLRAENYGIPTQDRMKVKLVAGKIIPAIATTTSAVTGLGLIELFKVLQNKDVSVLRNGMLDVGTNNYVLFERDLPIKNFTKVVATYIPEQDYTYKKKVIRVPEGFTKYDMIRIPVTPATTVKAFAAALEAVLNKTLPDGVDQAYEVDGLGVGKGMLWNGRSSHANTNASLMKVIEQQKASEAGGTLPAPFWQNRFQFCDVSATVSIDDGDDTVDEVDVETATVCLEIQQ

[3] = biological target: AMP-activated protein kinase, AMPK (Homo sapiens) (UniProt P54646+O43741+P54619+Q9UGJ0+Q9Y478+Q13131+Q9UGI9); assay: AMP-dependent Kinase enzyme assay. An in vitro enzyme assay that detects ADP turnover that is directly proportional to AMPK activity. This uses naive AMPK that is activated during the assay with MK-8722; type: functional; conditions: 30 µM
[4] = biological target: Sialic acid-binding Ig-like lectin 9 (Homo sapiens) (UniProt Q9Y336); assay: Hs-Siglec9 ALPHAscreen SOP 20170721; conditions: 10 µM
Trypanosoma cruzi = assay: Trypanosoma cruzi phosphomannomutase and mannose-1-phosphate guanylyltransferase assay; type: functional; conditions: 10 µM
[5] = biological target: T2, Arginase-2, mitochondrial (Homo sapiens) (UniProt P78540); assay: in vitro enzyme assay to detect the production of urea directly proportional to the activity of Arginase II; type: functional; conditions: 33.3 µM; note: in the data most compounds retested in dose-response had high values
T2 sequence (whole entry): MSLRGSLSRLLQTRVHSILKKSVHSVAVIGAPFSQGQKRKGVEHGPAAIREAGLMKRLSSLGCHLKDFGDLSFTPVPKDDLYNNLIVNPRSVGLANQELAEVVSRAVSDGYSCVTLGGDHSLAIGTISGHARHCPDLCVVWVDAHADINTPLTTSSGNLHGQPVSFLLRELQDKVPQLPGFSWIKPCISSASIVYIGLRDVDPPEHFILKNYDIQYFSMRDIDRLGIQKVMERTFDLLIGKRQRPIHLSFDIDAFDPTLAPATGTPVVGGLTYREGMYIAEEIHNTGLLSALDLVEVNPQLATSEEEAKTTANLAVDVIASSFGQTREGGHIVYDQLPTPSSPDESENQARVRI

[6] = biological target: T3, Proteasome subunit beta (Trypanosoma cruzi) (UniProt O96673); assay: Trypanosoma cruzi proteasome chymotrypsin-like activity (TcProtChymo) assay.; note: in the data most compounds retested in dose-response had high values; type: functional; conditions: 9.37 µM
T3 sequence (whole entry): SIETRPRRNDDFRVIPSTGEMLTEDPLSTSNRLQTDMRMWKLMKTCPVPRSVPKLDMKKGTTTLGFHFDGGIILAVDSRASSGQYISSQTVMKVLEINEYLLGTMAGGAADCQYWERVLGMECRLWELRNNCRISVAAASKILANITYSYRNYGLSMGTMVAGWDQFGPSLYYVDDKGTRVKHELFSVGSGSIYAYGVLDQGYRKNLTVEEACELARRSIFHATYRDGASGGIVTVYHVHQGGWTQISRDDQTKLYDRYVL

Homo sapiens = species on record: Homo sapiens; assay: To identify inhibition of the IFN signalling (Jak-Stat) pathway via expression of an eGFP reporter gene under the control of an IFN-stimulated response element (ISRE) containing MxA promoter.; type: functional; conditions: 30 µM
[7] = biological target: T4, Tyrosyl-tRNA synthetase, putative (Trypanosoma cruzi (strain CL Brener)) (UniProt Q4DSP6); assay: Trypanosoma cruzi tyrosyl tRNA synthetase (TcYRS) _High Tyrosine SOP; type: functional; conditions: 30 µM; note: in the data most compounds retested in dose-response had high values
T4 sequence (whole entry): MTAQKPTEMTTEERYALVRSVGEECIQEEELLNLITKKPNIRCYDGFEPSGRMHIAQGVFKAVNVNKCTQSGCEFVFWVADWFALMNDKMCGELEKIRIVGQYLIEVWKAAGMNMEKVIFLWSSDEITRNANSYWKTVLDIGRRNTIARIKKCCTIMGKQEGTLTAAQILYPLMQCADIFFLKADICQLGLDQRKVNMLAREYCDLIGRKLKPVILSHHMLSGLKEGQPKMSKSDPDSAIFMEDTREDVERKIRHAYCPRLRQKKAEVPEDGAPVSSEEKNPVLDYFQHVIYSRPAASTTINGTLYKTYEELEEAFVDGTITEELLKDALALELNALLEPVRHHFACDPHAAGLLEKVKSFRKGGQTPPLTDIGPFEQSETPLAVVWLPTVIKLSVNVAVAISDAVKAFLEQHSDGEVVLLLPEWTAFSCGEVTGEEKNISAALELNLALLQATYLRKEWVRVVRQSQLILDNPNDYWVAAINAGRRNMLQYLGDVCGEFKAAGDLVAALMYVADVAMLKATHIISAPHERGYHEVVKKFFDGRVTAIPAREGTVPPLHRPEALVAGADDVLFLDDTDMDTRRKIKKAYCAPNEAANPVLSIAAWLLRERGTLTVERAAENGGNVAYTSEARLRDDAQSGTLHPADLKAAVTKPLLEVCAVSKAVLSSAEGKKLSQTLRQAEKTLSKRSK

[8] = biological target: T4, Tyrosyl-tRNA synthetase, putative (Trypanosoma cruzi (strain CL Brener)); assay: Trypanosoma cruzi tyrosyl tRNA synthetase (TcYRS) SOP; type: functional; conditions: 30 µM
[9] = biological target: Chromo domain-containing protein 1 (Saccharomyces cerevisiae (strain ATCC 204508 / S288c) (Baker's yeast)) (UniProt P32657); assay: ScCHD-1 Enzyme Inhibition Assay; type: functional; conditions: 30 µM; note: in the data most compounds retested in dose-response had high values
Chromo domain-containing protein 1 (Saccharomyces cerevisiae (strain ATCC 204508 / S288c) (Baker's yeast)), sequence (P32657 whole entry, the tested form may be a part): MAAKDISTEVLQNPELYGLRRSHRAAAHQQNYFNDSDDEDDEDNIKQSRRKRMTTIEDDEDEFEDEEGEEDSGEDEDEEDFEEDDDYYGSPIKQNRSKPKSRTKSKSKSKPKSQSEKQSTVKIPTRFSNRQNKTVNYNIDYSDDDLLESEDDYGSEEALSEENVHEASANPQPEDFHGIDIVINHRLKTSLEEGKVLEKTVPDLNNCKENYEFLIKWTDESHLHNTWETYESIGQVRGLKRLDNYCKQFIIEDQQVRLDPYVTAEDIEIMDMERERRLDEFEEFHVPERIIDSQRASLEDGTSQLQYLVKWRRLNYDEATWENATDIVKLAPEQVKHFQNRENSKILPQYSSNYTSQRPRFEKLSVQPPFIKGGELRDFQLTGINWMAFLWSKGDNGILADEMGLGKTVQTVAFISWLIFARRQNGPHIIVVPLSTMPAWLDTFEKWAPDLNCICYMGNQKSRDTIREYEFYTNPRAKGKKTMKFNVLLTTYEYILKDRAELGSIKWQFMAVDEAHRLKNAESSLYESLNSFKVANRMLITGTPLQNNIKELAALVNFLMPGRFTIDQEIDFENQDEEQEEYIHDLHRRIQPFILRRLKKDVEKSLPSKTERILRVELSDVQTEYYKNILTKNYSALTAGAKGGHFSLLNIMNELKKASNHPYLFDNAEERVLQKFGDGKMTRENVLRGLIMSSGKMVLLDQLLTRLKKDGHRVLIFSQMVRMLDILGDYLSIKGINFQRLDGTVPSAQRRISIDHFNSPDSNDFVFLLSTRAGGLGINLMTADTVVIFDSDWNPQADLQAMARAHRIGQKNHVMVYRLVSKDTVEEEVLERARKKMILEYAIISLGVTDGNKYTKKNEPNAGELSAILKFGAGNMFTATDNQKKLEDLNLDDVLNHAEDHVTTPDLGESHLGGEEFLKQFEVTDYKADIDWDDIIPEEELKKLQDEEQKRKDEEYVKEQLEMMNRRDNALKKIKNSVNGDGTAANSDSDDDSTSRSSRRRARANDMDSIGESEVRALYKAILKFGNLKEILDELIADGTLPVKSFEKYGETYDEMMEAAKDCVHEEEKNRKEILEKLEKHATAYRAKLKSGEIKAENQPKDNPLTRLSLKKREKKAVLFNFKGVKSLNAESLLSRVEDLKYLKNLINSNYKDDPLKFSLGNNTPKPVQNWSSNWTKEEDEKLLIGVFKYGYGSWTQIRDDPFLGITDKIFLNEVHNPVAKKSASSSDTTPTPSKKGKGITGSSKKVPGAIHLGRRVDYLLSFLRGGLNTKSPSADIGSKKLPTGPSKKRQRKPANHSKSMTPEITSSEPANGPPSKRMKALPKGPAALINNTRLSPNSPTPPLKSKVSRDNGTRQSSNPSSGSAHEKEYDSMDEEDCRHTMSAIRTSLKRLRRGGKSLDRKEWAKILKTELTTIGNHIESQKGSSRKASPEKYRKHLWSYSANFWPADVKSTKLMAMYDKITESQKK

Sialic acid-binding Ig-like lectin 9 (Homo sapiens), sequence (Q9Y336 whole entry): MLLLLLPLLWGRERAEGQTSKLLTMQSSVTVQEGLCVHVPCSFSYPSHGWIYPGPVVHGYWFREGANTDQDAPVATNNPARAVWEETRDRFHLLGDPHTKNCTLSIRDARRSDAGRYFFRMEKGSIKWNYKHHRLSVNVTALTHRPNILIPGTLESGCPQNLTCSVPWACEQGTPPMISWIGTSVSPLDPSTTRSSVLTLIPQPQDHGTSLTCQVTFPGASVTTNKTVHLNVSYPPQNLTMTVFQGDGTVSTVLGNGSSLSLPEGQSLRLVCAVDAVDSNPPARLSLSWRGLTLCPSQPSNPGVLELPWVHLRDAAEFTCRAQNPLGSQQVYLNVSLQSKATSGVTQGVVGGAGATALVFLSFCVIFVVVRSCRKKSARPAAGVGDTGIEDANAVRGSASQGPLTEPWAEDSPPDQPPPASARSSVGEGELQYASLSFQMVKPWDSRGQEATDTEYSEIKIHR
Protein translocase subunit SecA (Escherichia coli (strain K12)), sequence (P10408 whole entry): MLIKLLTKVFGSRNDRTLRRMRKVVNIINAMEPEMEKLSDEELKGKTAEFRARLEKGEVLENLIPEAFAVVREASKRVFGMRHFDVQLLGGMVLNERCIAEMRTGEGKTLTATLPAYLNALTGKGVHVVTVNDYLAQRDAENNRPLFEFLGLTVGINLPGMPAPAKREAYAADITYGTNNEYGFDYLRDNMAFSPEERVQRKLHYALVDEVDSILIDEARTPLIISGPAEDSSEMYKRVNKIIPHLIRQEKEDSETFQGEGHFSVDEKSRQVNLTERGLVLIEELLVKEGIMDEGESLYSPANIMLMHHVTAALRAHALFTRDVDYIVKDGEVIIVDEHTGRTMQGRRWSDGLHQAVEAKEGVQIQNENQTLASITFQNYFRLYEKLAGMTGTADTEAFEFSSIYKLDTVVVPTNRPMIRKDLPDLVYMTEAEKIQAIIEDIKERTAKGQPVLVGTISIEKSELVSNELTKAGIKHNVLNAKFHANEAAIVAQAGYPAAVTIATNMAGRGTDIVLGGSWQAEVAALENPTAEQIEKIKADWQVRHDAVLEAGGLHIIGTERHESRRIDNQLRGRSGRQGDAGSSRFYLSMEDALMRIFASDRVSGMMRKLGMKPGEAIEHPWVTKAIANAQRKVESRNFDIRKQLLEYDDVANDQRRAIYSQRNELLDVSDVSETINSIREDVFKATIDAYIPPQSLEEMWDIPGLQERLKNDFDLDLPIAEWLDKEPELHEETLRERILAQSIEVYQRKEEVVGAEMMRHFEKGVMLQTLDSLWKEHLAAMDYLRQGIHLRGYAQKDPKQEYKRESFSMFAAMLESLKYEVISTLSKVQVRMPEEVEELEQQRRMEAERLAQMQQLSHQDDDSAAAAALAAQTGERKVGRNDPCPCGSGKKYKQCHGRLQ

Compound | Percent Effect [1] [%] | Percent Effect [2] [%] | Percent Effect [3] [%] | Percent Effect [4] [%] | Percent Effect (Trypanosoma cruzi) [%] | Percent Effect [5] [%] | Percent Effect [6] [%] | Percent Effect (Homo sapiens) [%] | Percent Effect [7] [%] | Percent Effect [8] [%] | Percent Effect [9] [%]
COc1cc(C(=O)N2CCC(c3n[nH]c(C4CC4)n3)CC2)ccc1C | -4.66 | -1.27 | 6.11 | -3.19 | -1.33 | 2.37 | -0.686 | 8.43 | 1.04 | -2.53 | -30.5
CC(=O)Nc1ccc(S(=O)(=O)NC(=O)CCC2CCCO2)cc1 (configuration not stated) | -9.79 | 10.8 | -16.6 | 34.9 | 8.21 | -16.8 | 6.31 | -1.72 | 1.48 | 13.6 | -16.9
CC(=O)c1cccc(S(=O)(=O)N2CSCC2C(=O)NCC(F)(F)F)c1 (configuration not stated) | -3.05 | 3.8 | 7.23 | 3.21 | -0.103 | -7.1 | 10.5 | 2.46 | 9.38 | 22.8 | -23.2
COc1ccc(NC(C)C(=O)N2CCN(c3ncccn3)CC2)cn1 (configuration not stated) | -5.21 | 8.22 | -137 | -2.83 | 3.13 | 8.18 | 0.71 | -4.13 | 3.23 | 7.5 | -3.06
CCOc1ccc(Cl)c(C(=O)N2CCN(c3cnccn3)CC2)n1 | -4.82 | 23.4 | -2.68 | 6.96 | 8.43 | 1.42 | 15.5 | 17.5 | 10.7 | 24.4 | -12.4
O=C(c1cc(Cl)c2c(c1)OCO2)N1CCN(c2nccs2)CC1 | -3.24 | 11 | -2.85 | 1.89 | 2.55 | 3.18 | 7.45 | 3.79 | 7.53 | 15 | -3.25
Cc1nc(CN(C)C2CCN(CC(=O)NC3CCOCC3)C2)no1 (configuration not stated) | -1.63 | 16.2 | -9.99 | 0.0133 | -0.836 | -3.14 | 11.1 | 11.9 | 5.94 | 18.3 | -5.55
O=C(c1ccc(Br)s1)N1CCN(Cc2ccc(OC(F)(F)F)cc2)CC1 | -0.131 | -13.7 | 41.1 | 2.45 | -3.72 | -1.82 | 19 | 8.24 | 1.07 | -2.5 | -11.7
CCc1noc(CN2CCN(C(=O)N(C)C)CC2)n1 | -5.22 | -2.53 | 7.62 | 3.9 | -5.38 | 0.38 | 4.83 | 23.4 | -5.42 | -16.5 | -4.89
Cc1ccc(=O)n(CC2(O)CCN(Cc3cc(C)c(O)c(C)c3)CC2)n1 | -6.97 | 23 | -6.19 | 7.09 | 6.52 | -2.55 | 13.3 | -3.64 | 2.15 | 14.3 | 45.6
Cc1nn(C)c(N2CCOCC2)c1CNCc1nccs1 | -3.96 | 7.89 | -1.27 | 5.34 | 9.4 | 4.21 | 9.86 | 3.23 | 3.43 | 17.1 | -6.95
O=C(NCc1nnc2n1CCCCC2)N1CCc2sccc2C1 | 0.647 | 16.5 | -6.61 | 2.88 | 1.95 | 2.8 | 13 | 16.8 | 0 | 10.1 | -27
CC(=O)N1CCN(C(=O)c2cnn(-c3ccccc3Cl)c2)CC1 | -5.95 | 21.6 | -7.37 | 17.5 | 6.32 | -8.82 | 9.19 | 13.8 | 8.37 | 18.5 | -9.57
CN(CCCNC(=O)N1CCCC1c1ccsc1)c1ccccn1 (configuration not stated) | -0.565 | 28.6 | -13.6 | -0.894 | 1.5 | 3.92 | 12.5 | 25.5 | 9.71 | 19.5 | -10.5
Cc1csc(N2CCN(C(=O)CCNc3ncccn3)CC2)n1 | -4.07 | 16.2 | -2.35 | -1.96 | 1.42 | -6.41 | 5.04 | 14.1 | -61.6 | 16.1 | -9.84
COc1ncccc1NC(=O)N(Cc1ccc(C)o1)C1CC1 | -4.84 | 13 | 6 | 6.62 | 8.05 | -4.27 | 2.53 | 56.7 | 6.8 | 19.5 | -5.73
O=C(c1ccc(C2CCCO2)s1)N1CCN(c2ccccc2F)CC1 (configuration not stated) | -2.34 | 16.2 | -2.01 | 21.1 | 3.67 | 30 | 14.1 | -6.24 | 5.82 | 14.6 | -4.16
CC(CNc1cncc(-n2cccn2)n1)N(C)c1ccccc1 (configuration not stated) | -0.428 | 0 | 9.04 | 7.11 | 0.374 | 0.712 | 1.52 | 51.6 | 0.971 | 0 | -6.86
COCCN1CC[C@@H]2OC[C@H](C(=O)NCc3cccs3)C[C@@H]2C1 | 0.484 | 13.5 | 0.443 | -15.8 | -3.23 | 1.59 | 8.3 | -0.0889 | -2.16 | 5.13 | -5
Cc1nc(C2CCCN2C(=O)c2ccccc2)ncc1C(N)=O (configuration not stated) | -3.32 | 10.7 | 3.14 | 7.6 | 1.97 | -3.96 | 3.79 | 22.3 | 5.32 | 14.1 | -6.6
CCN1CC(C(=O)NCc2ccccc2-n2cccn2)CC1=O (configuration not stated) | -2.49 | 13 | 0.208 | 2.02 | 2.45 | -1.05 | 15 | 11 | 5.71 | 23.5 | -8.96
c1cc(CNCc2ccnc(N3CCOCC3)c2)c2c(c1)OCCO2 | -3.35 | 5.41 | -12.3 | 26.3 | 8.31 | 15.1 | 6.27 | 15.7 | 1.07 | 16.1 | -5.85
